# Test results: PubChem BioAssay (NCATS)
# Several values for one entry are separate records, joined by “and”; a condition that tells them apart may be missing. Identical values can stand only once. Inconclusive results are not listed. Where a call stands in place of a potency, no number is given. Where a structure was tested more than once in an assay, its records may differ in their call. Activity calls are given as the source filed them. Calls come from the whole dose curve; as a rule, active = well fitted curve in the direction sought with a large enough effect; inconclusive = small, poorly fitted or top-dose-only effect, or another doubt; inactive = no such curve, though single readings can be large; an effect the other way counts as inactive or inconclusive.
# Columns and labels:
# [1] = target: Nuclear receptor subfamily 1 group I member 3 (Homo sapiens) (UniProt Q14994); assay: Primary qHTS for antagonist of constitutive androstane receptor (CAR) against the NCATS DSHEA and TCM libraries (AID 1794836);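 note: HepG2 cells stably expressing hCAR with CYP2B6 luciferase reporter stimulated by CITCO; series mostly up to about 40 µM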
# Procedure, shortened: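 HepG2-CYP2B6-hCAR cells, attached 5 h, given compounds plus CITCO agonist […], incubated 24 h at 37 C. Luciferase luminescence read, multiplexed with CellTiter-Fluor viability (Ex/Em 405/540 nm).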
# [2] = target: Glutathione peroxidase 1 (Homo sapiens) (UniProt P07203); assay: Primary qHTS Assay for Inhibitors of Recombinant Selenoprotein Glutathione Peroxidase 1 (GPX1) (AID 1845191); note: nearly all actives have a fitted effect of over 65% in size; note: potency is the fitted concentration of half-maximal effect
# Procedure, shortened: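 GR-coupled readout: NADPH consumption tracked by fluorescence, ex 340/em 450 nm, at t=0 and after 15 min at RT. Final mix 10 nM GPX1, 1 mM GSH, 0.5 mM CHP, 0.5 mM NADPH, 100 nM GR, 0.01% BSA, following 30 min enzyme–compound preincubation.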
# [3] = target: Phospholipid hydroperoxide glutathione peroxidase GPX4 (Homo sapiens) (UniProt P36969); assay: Primary qHTS Assay for Inhibitors of Recombinant Selenoprotein Glutathione Peroxidase 4 (GPX4) (AID 1845192); note: nearly all actives have a fitted effect of over 65% in size; note: potency is the fitted concentration of half-maximal effect; for activity change, negative = inhibition: series mostly up to about 50 µM
# Procedure, shortened: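 Steps: GPX4 plus compound, 30 min RT; add GR/GSH/NADPH master mix; start with cumene hydroperoxide; read 340/450 nm fluorescence at 0 and 15 min. Finals were 200 nM GPX4, 1 mM GSH, 0.5 mM CHP, 0.5 mM NADPH, 100 nM GR.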
# [4] = Quantitative High-Throughput drug screen in 47 multiple myeloma cell lines against the NCATS MIPE library collection: FR4_PLB cell viability assay (AID 1918924; note: nearly all actives have a fitted effect of over 35% in size; note: potency is the fitted concentration of half-maximal effect)
# Procedure, shortened: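 Steps: seed 500 cells per well; pin-transfer MIPE 4.0 library; incubate 48 h at 37C, 5% CO2, humidified; add CellTiter-Glo, 5 min room temperature; read luminescence.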
# [5] = target: Luciferin 4-monooxygenase (Photinus pyralis) (UniProt P08659); assay: Primary firefly luciferase (FLuc) qHTS assay for identification of artifact compounds. (AID 1845220); conditions: outcome: dose series up to 54.1 µM unless noted; note: nearly all actives have a fitted effect of over 60% in size; for activity change, negative = inhibition: series mostly up to about 54 µM
# Procedure, shortened: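 Titrated compounds were incubated 15 min at RT, protected from light, with luciferin and ATP at 10 uM; reaction started with 10 nM FLuc, luminescence imaged at 5 min, and concentration-response fitted by Hill equation.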
# [6] = Primary fluorescence-based thiol-reactive (MSTI) qHTS assay for identification of artifact compounds. (AID 1845221);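 note: series mostly up to about 54 µM; thiol-reactive compounds lower the probe fluorescence signal; nearly all actives have a fitted effect of over 65% in size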
# Procedure, shortened: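 Curve-fitted percent inhibition (4-parameter Hill) derived from fluorescence, Ex 525/Em 598 nm, scaled with Acetyl-MSTI and MSTI; 1 h incubation at room temperature.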
# [7] = system: Nanoluciferase (engineered Oplophorus gracilirostris luciferase); assay: Primary Nanoluciferase (NLuc) qHTS assay for identification of artifact compounds. (AID 1845222);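 note: NLuc secreted into diluted conditioned medium of S16 cells; series mostly up to about 54 µM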
# Procedure, shortened: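 qHTS format, against NLuc in S16 cell-conditioned medium. Nano-Glo substrate 1:100 was added after 15 min at room temperature. Luminescence was taken after a further 5 min.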
# [8] = Primary redox qHTS assay for identification of artifact compounds. (AID 1845223)
# Excerpt: PI: Alexander Tropsha Ph.D.
# UNC Eshelman School of Pharmacy
# University of North Carolina, Chapel Hill, North Carolina
# Hits from high-throughput screening (HTS) of chemical libraries are often false positives due to their interference with the assay detection technology. In response to this problem, we generated the largest publicly available library of chemical liabilities and developed a free webtool to predict HTS artifacts, both of which are described herein. More specifically, we generated, curated, and integrated HTS datasets for thiol reactivity, redox activity, and luciferase (firefly and nano) activity. Using these curated datasets, we developed and validated several Quantitative Structure-Interference Relationship (QSIR) models to predict nuisance behavior. […] These models were employed for virtual profiling of the National Center for Advancing Translational Science's (NCATS) in-house library, and 256 compounds for each assay were selected for the experimental validation of nuisance behavior. The BA for these external predictions ranged from 58 to 78% for compounds within the applicability domains of the models. […] The models developed in this study, along with aggregation models previously developed by our group (SCAM Detective) were implemented in "Liability Predictor," an online tool which may be used as part of chemical library design or for triaging HTS hits. Both the models and the curated datasets are publicly available at https://liability.mml.unc.edu/.
# SEQUENCE No. (e.g., 1, 2, 3, etc.); […] (e.g., Cells, Incubation, Reagent, etc.); VALUE; DESCRIPTION.
# 1; Reagent; 3 uL; Amplex Red and HRP mixture.
# 2; Compounds and control; 16 nL; Kalypsis pin tool (Wako USA) equipped with a 1536-well pin head. […]
# 6; Detection; Fluorescence, ViewLux microplate reader, 525 nm excitation, 598 nm emission.
# NOTES (numbers refer to Sequence numbers above)
# 1. […]
# 6. Samples were read for fluorescence (Ex/Em = 525(20)/598(25) nm) on a ViewLux CCD imager (PerkinElmer). […]
# Sequence of Glutathione peroxidase 1 (Homo sapiens) (P07203 whole entry, looked up): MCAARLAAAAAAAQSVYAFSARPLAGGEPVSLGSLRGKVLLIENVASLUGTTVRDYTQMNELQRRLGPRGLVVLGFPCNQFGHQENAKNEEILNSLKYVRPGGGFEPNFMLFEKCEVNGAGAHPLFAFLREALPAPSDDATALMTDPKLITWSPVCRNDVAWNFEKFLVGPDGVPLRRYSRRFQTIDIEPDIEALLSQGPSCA
# Sequence of Phospholipid hydroperoxide glutathione peroxidase GPX4 (Homo sapiens) (P36969 whole entry, looked up): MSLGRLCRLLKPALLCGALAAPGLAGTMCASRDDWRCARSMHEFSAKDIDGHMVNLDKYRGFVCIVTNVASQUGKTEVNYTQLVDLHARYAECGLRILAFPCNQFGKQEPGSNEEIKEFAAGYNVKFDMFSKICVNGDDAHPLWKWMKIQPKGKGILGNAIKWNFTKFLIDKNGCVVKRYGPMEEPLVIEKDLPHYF
# Sequence of Nuclear receptor subfamily 1 group I member 3 (Homo sapiens) (Q14994 whole entry, looked up): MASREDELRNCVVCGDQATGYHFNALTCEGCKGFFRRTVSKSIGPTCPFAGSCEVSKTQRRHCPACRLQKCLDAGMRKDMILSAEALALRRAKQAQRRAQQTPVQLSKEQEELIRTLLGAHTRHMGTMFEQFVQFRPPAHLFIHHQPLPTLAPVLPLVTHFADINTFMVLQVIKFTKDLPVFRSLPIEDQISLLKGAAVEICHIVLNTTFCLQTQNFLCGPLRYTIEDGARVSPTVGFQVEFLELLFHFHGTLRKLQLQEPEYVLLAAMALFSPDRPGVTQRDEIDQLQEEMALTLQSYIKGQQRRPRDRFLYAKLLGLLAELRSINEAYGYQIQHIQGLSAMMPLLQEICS
smiles,measurement,setting,value
NNC(=O)c1ccncc1,outcome,[1],inactive
C=CCc1ccc(O)c(OC)c1,outcome,[1],inactive
CC(C)C[C@H](CN)CC(=O)O,Potency,[2],inactive
same,Potency,[3],inactive
same,Potency,[4],inactive
CCOP(=S)(OCC)Oc1ccc2c(C)c(Cl)c(=O)oc2c1,Potency,[2],inactive
same,Potency,[3],inactive
NC(=O)c1cc([N+](=O)[O-])cc([N+](=O)[O-])c1,Potency,[2],inactive
same,Potency,[3],inactive
C#CC(O)(C=CCl)CC (configuration not stated),Potency,[2],inactive
same,Potency,[3],inactive
C=CCC1(C(C)CC)C(=O)NC(=O)NC1=O (configuration not stated),Potency,[2],inactive
same,Potency,[3],inactive
C[C@](O)(CS(=O)(=O)c1ccc(F)cc1)C(=O)Nc1ccc(C#N)c(C(F)(F)F)c1,Potency,[2],inactive
same,Potency,[3],inactive
same,Potency,[4],14.8 µM (active)
Clc1ccc(C(c2ccc(Cl)cc2)C(Cl)(Cl)Cl)cc1,Potency,[2],inactive
same,Potency,[3],inactive
O=C(Nc1ccc(Br)cc1)c1cc(Br)cc(Br)c1O,Potency,[3],inactive
COc1cccc(C(=O)CCN[C@@H](C)[C@H](O)c2ccccc2)c1,Potency,[2],inactive
same,Potency,[3],inactive
Nc1ccc([As](=O)(O)O)cc1,Potency,[2],inactive
same,Potency,[3],inactive
O=C(O)CCCc1ccc(N(CCCl)CCCl)cc1,Potency,[2],inactive
same,Potency,[3],inactive
CN1C(=O)COc2c(C(=O)NC3CN4CCC3CC4)cc(Cl)cc21 (configuration not stated),Potency,[2],inactive
same,Potency,[3],inactive
same,Potency,[4],inactive
COc1c2c(cc3c1OCO3)CCN(C)C2,Potency,[2],inactive
same,Potency,[3],inactive
C[C@]12CC[C@H]3[C@@H](CC[C@@]45O[C@H]4C(O)=C(C#N)C[C@]35C)[C@H]1CC[C@H]2O,Potency,[2],inactive
same,Potency,[3],inactive
COC(=O)C(c1ccccc1)C1CCCCN1 (configuration not stated),Potency,[2],inactive
same,Potency,[3],inactive
CCC(C)C(C)(COC(N)=O)COC(N)=O (configuration not stated),Potency,[2],inactive
same,Potency,[3],inactive
C[C@]12CCC(=O)C=C1CC[C@@H]1[C@@H]2CC[C@]2(C)C(=O)CC[C@@H]12,Potency,[2],inactive
same,Potency,[3],inactive
C[C@]12CC[C@@H]3c4ccc(OC(=O)N(CCCl)CCCl)cc4CC[C@H]3[C@@H]1CC[C@@H]2OP(=O)(O)O,Potency,[2],inactive
same,Potency,[3],inactive and 12.6 µM (active)
same,outcome,[5],inactive
same,outcome,[6],inactive
same,outcome,[7],inactive
C=CCN1C[C@H](C)N([C@H](c2ccc(C(=O)N(CC)CC)cc2)c2cccc(OC)c2)C[C@H]1C,outcome,[2],inactive [at 9.52 µM]
same,"activity change, negative = inhibition",[3],-0.741% [at 9.73 µM] (inactive)
same,outcome,[5],inactive [at 11.6 µM]
same,"activity change, negative = thiol reactive",[6],24.3% [at 11.5 µM] (inactive)
same,"activity, negative = inhibition",[7],1.52% [at 11.6 µM] (inactive)
same,redox activity (% of DA3003),[8],9.33% [at 11.5 µM] (inactive)
CN1C(=O)NC(=O)C(C)(C2=CCCCC2)C1=O (configuration not stated),Potency,[2],inactive
same,Potency,[3],inactive
C[C@]12CC[C@@H]3c4ccc(OC(=O)N(CCCl)CCCl)cc4CC[C@H]3[C@@H]1CC[C@@H]2O,Potency,[2],inactive
same,Potency,[3],inactive
C[N+]1(CCF)[C@@H]2CC[C@H]1CC(OC(=O)C(O)(c1ccccc1)c1ccccc1)C2 (some centres not stated),Potency,[2],inactive
same,Potency,[3],inactive
CC(=O)OCC1=C(C(=O)O)N2C(=O)[C@@H](N)[C@H]2SC1,Potency,[2],12.8 µM (active)
same,outcome,[5],inactive
same,outcome,[7],inactive
O=c1oc2ccccc2c(O)c1Cc1c(O)c2ccccc2oc1=O,Potency,[2],inactive
same,Potency,[3],inactive
Oc1ccc(Cl)cc1,Potency,[2],inactive
same,Potency,[3],inactive
COP(=S)(OC)Oc1cc(Cl)c(Cl)cc1Cl,Potency,[2],inactive
same,Potency,[3],inactive
COP(=S)(OC)Oc1ccc(SC)c(C)c1,Potency,[2],inactive
same,Potency,[3],inactive
C[C@]12Cc3cn[nH]c3C[C@@H]1CC[C@@H]1[C@@H]2CC[C@@]2(C)[C@H]1CC[C@]2(C)O,Potency,[2],inactive
same,Potency,[3],inactive
O=[N+]([O-])O[C@H]1CO[C@H]2[C@@H]1OC[C@H]2O[N+](=O)[O-],Potency,[2],inactive
same,Potency,[3],inactive
CCC(CC)(CNC(=O)CCCO)c1cccc(OC)c1,Potency,[2],inactive
same,Potency,[3],inactive
COc1cc(OC)c(OC)cc1C=O,Potency,[4],inactive
COP(=S)(OC)SCN1C(=O)c2ccccc2C1=O,Potency,[3],inactive
O=c1c(C2CC(c3ccc(-c4ccc(Br)cc4)cc3)Cc3ccccc32)c(O)sc2ccccc12 (configuration not stated),Potency,[2],22.7 µM (active)
same,Potency,[3],inactive
CCOC(=O)CC(SP(=S)(OC)OC)C(=O)OCC (configuration not stated),Potency,[3],inactive
C[C@@H](N)[C@@H](O)c1ccccc1,Potency,[3],inactive
COP(=S)(OC)Oc1ccc(S(=O)(=O)N(C)C)cc1,Potency,[2],inactive
same,Potency,[3],inactive
Nc1ccccc1,Potency,[2],inactive
same,Potency,[3],inactive
